In paper PMC4336329 (PLoS ONE, 2015):
About 14,000 (4.5%) of roughly 310,000 compounds showed an effect of 50% or more. Effects have a minus sign here. The sample as a whole holds a higher share of strong results than the screen did.

Molecular target: human ether-à-go-go-related gene (hERG) potassium channel (human, UniProt Q12809)
Experiment: primary screen, population patch clamp on CHO cells stably expressing hERG; higher = less effect of the substance
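Also: peak tail current of the secondary pulse compared with the same well before compound.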

human ether-à-go-go-related gene (hERG) potassium channel, sequence (Q12809 whole entry, looked up): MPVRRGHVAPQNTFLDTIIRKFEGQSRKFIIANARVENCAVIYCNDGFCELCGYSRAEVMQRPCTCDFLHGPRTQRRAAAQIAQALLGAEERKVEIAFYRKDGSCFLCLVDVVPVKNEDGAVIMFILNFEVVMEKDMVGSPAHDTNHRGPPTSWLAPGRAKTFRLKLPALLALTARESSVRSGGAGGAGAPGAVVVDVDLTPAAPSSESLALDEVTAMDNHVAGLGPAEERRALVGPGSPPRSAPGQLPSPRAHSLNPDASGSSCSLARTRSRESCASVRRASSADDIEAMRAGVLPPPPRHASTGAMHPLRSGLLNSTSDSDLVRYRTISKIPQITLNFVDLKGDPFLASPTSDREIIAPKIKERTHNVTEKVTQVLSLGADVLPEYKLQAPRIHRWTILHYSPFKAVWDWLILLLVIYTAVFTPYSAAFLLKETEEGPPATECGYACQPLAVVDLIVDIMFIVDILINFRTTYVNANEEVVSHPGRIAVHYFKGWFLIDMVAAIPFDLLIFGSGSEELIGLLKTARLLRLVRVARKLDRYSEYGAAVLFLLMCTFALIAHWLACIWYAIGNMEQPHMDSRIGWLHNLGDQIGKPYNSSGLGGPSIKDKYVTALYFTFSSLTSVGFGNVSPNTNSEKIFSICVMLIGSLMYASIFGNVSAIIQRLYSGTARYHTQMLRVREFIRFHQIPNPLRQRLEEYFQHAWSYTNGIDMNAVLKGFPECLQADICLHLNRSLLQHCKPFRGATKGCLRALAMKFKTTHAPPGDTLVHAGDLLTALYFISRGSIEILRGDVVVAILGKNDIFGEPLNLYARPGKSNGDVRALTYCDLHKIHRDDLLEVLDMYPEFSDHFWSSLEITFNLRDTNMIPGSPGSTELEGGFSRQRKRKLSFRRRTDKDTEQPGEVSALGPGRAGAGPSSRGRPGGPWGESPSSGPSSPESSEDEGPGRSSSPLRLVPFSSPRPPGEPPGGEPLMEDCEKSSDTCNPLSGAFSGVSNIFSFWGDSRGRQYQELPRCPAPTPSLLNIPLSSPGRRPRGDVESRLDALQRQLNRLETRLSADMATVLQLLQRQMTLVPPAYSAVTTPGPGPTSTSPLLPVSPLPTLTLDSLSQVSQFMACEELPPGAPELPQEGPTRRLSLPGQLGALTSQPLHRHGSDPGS

Row | SMILES | hERG current change (%, negative = inhibition) at 10uM [%]
1 | COc1ccccc1-c1noc(Cn2cc(S(=O)(=O)N3CCCC3)ccc2=O)n1 | -3.72
2 | CCc1ccc(OCC(=O)NCC(c2ccc(Cl)cc2)N2CCCCC2)cc1 (stereo not shown) | -6.4
3 | CCCCn1c(N)c(N(CCOC)C(=O)c2c(CC)noc2C)c(=O)[nH]c1=O | 19.9
4 | CN1CCN(C(=O)C2(NC(=O)NCc3ccccc3)CCCCC2)CC1 | 13.2
5 | CCCn1c(=NC(=O)c2ccco2)c(C(=O)OCC)cc2c(=O)n3ccccc3nc21 | -66.7
6 | Cc1cccc(N(CC(=O)NCCSCc2ccccc2)S(C)(=O)=O)c1 | 26.5
7 | N#C/C(=C\c1ccc(Cl)cc1)c1nc2ncccc2[nH]1 | -15.1
8 | COc1ccccc1C1CC(c2ccccc2)=NN1S(=O)(=O)c1ccccc1 (stereo not shown) | 12
9 | NC(=O)COC(=O)c1ccc(-c2ccccc2)cc1 | 14.2
10 | CCc1ccc(CNc2ccc3c(c2)ncn3CC)cc1 | -19.7
11 | CCC1CCCCN1CCCNC(=O)Cn1c(=O)c2cccn2c2cccnc21 (stereo not shown) | 12.1
12 | O=C(CNC(=O)c1sc2ccccc2c1Cl)NC1CC1 | 3.65
13 | NS(=O)(=O)c1ccc(CNC(=O)CC23CC4CC(CC(C4)C2)C3)cc1 | -5.69
14 | CCN(CC)CCCNC(=O)c1cn(CCOC)c(=O)c2c1c1ccccc1n2C | -0.445
15 | Cc1cc(C)nc(NC(=O)CSc2ccccn2)n1 | 1.08
16 | N#Cc1cc(Oc2ccc(Cl)cc2)c(N2CCOCC2)cc1C#N | -1.79
17 | Cc1nnc2ccc(-c3cccc(NC(=O)c4ccc(Cl)nc4)c3)nn12 | -56.7
18 | O=C1CC2(CCN(C(=O)C(=O)c3c[nH]c4ccccc34)CC2)Oc2ccccc21 | -55.3
19 | COCc1cc(=O)[nH]c(Nc2nc3ccc(C)cc3o2)n1 | -10.3
20 | O=C(N/N=C/c1ccc(-c2cccc([N+](=O)[O-])c2)o1)c1ccc([N+](=O)[O-])cc1 | -40
21 | COc1ccc(C(CNC(=O)COc2ccccc2C)N2CCCC2)cc1 (stereo not shown) | -40.8
22 | COc1ccc(-n2c(C)cc(C(=O)Cn3nc(C(=O)O)c4ccccc4c3=O)c2C)cc1 | -1.43

Row | SMILES | hERG current change (%, negative = inhibition) at 10uM [%]
23 | Cc1cc(C)nc(/N=C(\N)Nc2ccc(SC(F)F)cc2)n1 | -74.7
24 | O=C(CCCCn1c(=O)[nH]c2ccccc2c1=O)NC1CCN(Cc2ccccc2)CC1 | -18.9
25 | O=C(CCN1C(=O)COc2ccccc21)N1CCCCC1 | -6.49
26 | CCc1ccccc1NC(=O)CN1CCN(C(=O)C2CCN(C(=O)/C=C/c3ccccc3)CC2)CC1 | -72.9
27 | Cc1cccc(NC(=O)Nc2ccc(S(N)(=O)=O)cc2)c1 | 13.4
28 | CC(=O)c1cccc(NC(=O)NCc2ccco2)c1 | -2.14
29 | CSc1ccccc1OCc1cc(C(=O)NCCn2nc(C)cc2C)no1 | -0.00922
30 | CC(C)Oc1ccc(CN2CCC(n3nccc3NC(=O)c3cccnc3)CC2)cc1 | -70.4
31 | CCN(CC(=O)Nc1ccccc1-c1ccccc1)Cc1nc2ccccc2c(=O)[nH]1 | -23.4
32 | O=C1N=C(N2CCOCC2)S/C1=C/c1cccs1 | -5.52
33 | Cn1c(=O)cc(OCC(=O)N2CCN(Cc3ccc4c(c3)OCO4)CC2)c2ccccc21 | -33.4
34 | COc1ccc(CNC(=O)C2C3C=CC4(CN(Cc5cccnc5)C(=O)C24)O3)cc1 (stereo not shown) | -16.2
35 | CCCCC1=CC2=CC(=O)C(C)(OC(=O)CC)C(=O)C2=CN1Cc1ccco1 (stereo not shown) | -32
36 | O=C(Nc1ccc(S(=O)(=O)N2CCOCC2)cc1)c1ccc([N+](=O)[O-])o1 | -28.8
37 | Nc1nc2c(Cl)ccc(Cl)c2s1 | 10.7
38 | COc1ccc(N(CC(=O)N2CCN(Cc3ccccc3)CC2)S(=O)(=O)c2ccccc2)cc1 | -26.3
39 | COc1cccc(CNC(=O)CN2CCC(c3nc4ccc(C)cc4[nH]3)CC2)c1 | -68.4
40 | CN(C)CCCOc1cccc(Oc2ccccc2)c1.O=C(O)C(=O)O | -34.5
41 | CN(Cc1cnn(C)c1)C(=O)C1CCC(=O)N(Cc2ccc(Cl)cc2)C1 (stereo not shown) | -9.64
42 | CCOC(=O)Cn1c(=NC(=O)c2cccs2)sc2cc(C(=O)OC)ccc21 | 17.4
43 | Cc1cc(C)n(-c2cccc(CN3CCC(CO)(Cc4ccccc4)CC3)c2)n1 | -58.1
